Results reported in PubChem BioAssay (EPA / NIEHS).
Records with an inconclusive call do not appear. The source made the active and inactive calls. Rule for the calls: active = hit-call score of the fitted dose curve at least 0.9, where 1 is the maximum; inconclusive = response in the unintended direction; inactive = score below 0.9.

read-out: ABC Transporter (ABCB1), ABCB1 (gene 5243); assay: CLD_ABCB1_24hr: CellzDirect (CLD) Gene Expression Assay for ABC Transporter (ABCB1) at 24 hours (AID 2283684);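 for AC50: potency for increase in ABCB1 mRNA relative to DMSO vehicle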
Experimental: CLD_24hr is a cell-based, multiplexed-readout assay that uses hepatocyte, a human liver primary cell, with measurements taken at 24 hours after chemical dosing in a 96-well plate.CLD_ABCB1_24hr is one of 16 assay component(s) measured or calculated from the CLD_24hr assay. It is designed to make measurements of mRNA induction, a form of inducible reporter, as detected with chemiluminescence signals by Quantitative Nuclease Protection Assay (qNPA) technology.Data from the assay component CLD_ABCB1_24hr was analyzed at the endpoint, CLD_ABCB1_24hr, in the positive analysis fitting direction relative to DMSO as the negative control and baseline of activity. Using a type of inducible reporter, gain-of-signal activity can be used to understand changes in the reporter gene as they relate to the gene ABCB1. Furthermore, this assay endpoint can be referred to as a primary readout. To generalize the intended target to other relatable targets, this assay endpoint is annotated to the transporter intended target family, where subfamily is ABC transporter.
Human hepatocyte cultures were treated daily for two consecutive days with fresh dosing solutions containing appropriate concentrations of the 320 ToxCast chemicals (chemical identities were blinded to CellzDirect and other ToxCast collaborators), vehicle control (0.2% DMSO), and positive control inducers as summarized in Table 1. Due to the large number of treatment groups and chemicals examined, the ToxCast chemicals were divided into two groups (spanning two independent cultures of hepatocytes from separate donor preparations (Hu778: ToxCast plates 1 and 2; Hu776: ToxCast plates 3 and 4). Each preparation of human hepatocyte cultures was treated with respective vehicle control, medium only control, set of six positive controls/reference chemicals for the five hepatic receptor pathways, and a subset of eight of the ToxCast chemicals (indoxacarb, pyrithiobac-sodium, norflurazon, cyhalofop-butyl, methomyl, thiram, acetochlor, and propiconazole). These replicate data, coupled with internal replicates designed within the blinded ToxCast chemical library, provided additional data to evaluate interindividual differences between hepatocyte preparations and their potential impact on chemical profiles.Cell morphology and integrity were evaluated using phase-contrast microscopy as an indicator of hepatocyte cell health (Tyson & Green, 1987). Cultures for each treatment group (i.e., media, vehicle [0.2% DMSO], positive control inducers [multiple concentrations], and the ToxCast chemicals [multiple concentrations]) were observed and cell morphology was assessed relative to vehicle control cultures at each harvest time point (0, 6, 24, or 48 h). […] Images were evaluated at the conclusion of the study to assess changes in cell integrity and account for the effects of chemical exposure on uncharacteristic changes in concentration-dependent gene expression profiles. The results from these determinations of apparent cytotoxicity were annotated (yes/no) alongside the corresponding qNPA data for reference.At the conclusion of each treatment period, hepatocyte cultures (96-well) were washed with 1 volume of HBSS, lysed by addition of 25 ul ArrayPlate lysis buffer (HTG, Tucson, AZ), and 70 ul/well of Denaturation Oil, denatured by incubation at 95C for 10 min, and frozen at approximately -70C until analysis by nuclease protection assay (qNPA) (Roberts et al., 2007). For qNPA analysis, cell lysates were thawed at 50C for approximately 30 min, qNPA probes were added, and samples were incubated at 95C for 10 min to begin the detection process by denaturing the target RNA, dissociating the duplexes and secondary structure hybridization. At the conclusion of the hybridization period, S1 nuclease reagent was added to each sample to digest all nonprotected nucleotides at 50C for 60-90 min. […]

SMILES	outcome	AC50
O=c1n(Cl)c(=O)n(Cl)c(=O)n1Cl	inactive	–
N#Cc1c(Cl)cccc1Cl	inactive	–
CCNC(=O)NC(=O)C(C#N)=NOC	inactive	–
CC(C)C1(C)N=C(c2ncccc2C(=O)O)NC1=O (stereo not given)	inactive	–
O=P(O)(O)CCCl	inactive	–
CN=C=S	inactive	–
CCSC(=O)N1CCCCCC1	inactive	–
COC(=O)NS(=O)(=O)c1ccc(N)cc1	inactive	–
COP(=S)(OC)SCn1nnc2ccccc2c1=O	inactive	–
CC(C)Nc1nc(Cl)nc(NC(C)C)n1	inactive	–
Clc1nc(Cl)nc(Nc2ccccc2Cl)n1	inactive	–
C=C(C)CN(CC)c1c([N+](=O)[O-])cc(C(F)(F)F)cc1[N+](=O)[O-]	inactive	–
COC(=O)c1c(C(F)F)nc(C(F)(F)F)c(C2=NCCS2)c1CC(C)C	inactive	–
COc1cc(Cl)c(OC)cc1Cl	inactive	–
CC1(C)C(C=C(Cl)Cl)C1C(=O)OC(C#N)c1cccc(Oc2ccccc2)c1 (stereo not given)	inactive	–
Nc1c(Cl)c(Cl)nc(C(=O)O)c1Cl	inactive	–
COc1ccc(-c2ccccc2)cc1NNC(=O)OC(C)C	inactive	–
CC(C)N1C(=O)N(c2ccccc2)CSC1=NC(C)(C)C	inactive	–
CC(C)Oc1cccc(NC(=O)c2ccccc2C(F)(F)F)c1	inactive	–
CC(C)(C)C(=O)C(Oc1ccc(Cl)cc1)n1cncn1 (stereo not given)	inactive	–

SMILES	outcome	AC50
CCOc1nc(C(Cl)(Cl)Cl)ns1	inactive	–
Clc1cccc(C(Cl)(Cl)Cl)n1	inactive	–
Nc1cnn(-c2ccccc2)c(=O)c1Cl	inactive	–
Cc1c(COC(=O)[C@@H]2[C@H](/C=C(\Cl)C(F)(F)F)C2(C)C)cccc1-c1ccccc1	–	29.9 µM (active)
CC1(C)CON(Cc2ccccc2Cl)C1=O	inactive	–
COC(=O)N(C(=O)N1CO[C@@]2(C(=O)OC)Cc3cc(Cl)ccc3C2=N1)c1ccc(OC(F)(F)F)cc1	inactive	–
CS(=O)(=O)c1ccc(C(=O)C2C(=O)CCCC2=O)c([N+](=O)[O-])c1	inactive	–
CC1(C)CCC(=Cc2ccc(Cl)cc2)C1(O)Cn1cncn1 (stereo not given)	inactive	–
Cn1c(-c2ccccc2)cc(-c2ccccc2)[n+]1C	inactive	–
CSC(=O)c1c(C(F)F)nc(C(F)(F)F)c(C(=O)SC)c1CC(C)C	inactive	–
O=C1C2CC=CCC2C(=O)N1SC(Cl)(Cl)Cl (stereo not given)	inactive	–
CCCCC(O)(Cn1cncn1)c1ccc(Cl)cc1Cl (stereo not given)	–	31.9 µM (active)
COc1cc(OC)nc(NC(=O)NS(=O)(=O)c2ncccc2OCC(F)(F)F)n1	inactive	–
CCOc1cc(C(C)(C)C)ccc1C1COC(c2c(F)cccc2F)=N1 (stereo not given)	inactive	–
CNC(=O)Oc1cccc2ccccc12	inactive	–
CCOP(=S)(OCC)Oc1nc(Cl)n(C(C)C)n1	inactive	–
CCCC(=NOCC)C1=C(O)CC(CC(C)SCC)CC1=O (stereo not given)	inactive	–
COCC(C)N(C(=O)CCl)c1c(C)csc1C (stereo not given)	inactive	–
O=C(Nc1ccccc1-c1ccc(Cl)cc1)c1cccnc1Cl	inactive	–
Cc1cnc(C2=NC(C)(C(C)C)C(=O)N2)c(C(=O)O)c1 (stereo not given)	inactive	–
